Screens as filed in PubChem BioAssay.
This is a sample that favours compounds with a hit; in the whole collection about 7.4% have one here.
FLuc modulator – firefly luciferase modulation, counter-screen for miR-21 project. P08659. purified FLuc, Km substrates, luminescence inhibition. Potency, µM (series often up to 57.5 µM), without a hit: at the top dose activity change, negative = inhibition, usual class: inhibitors. 360,000 tested, 6.9% active;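 also: plate controls were vehicle for no effect and reference inhibitor for full effect; nearly all actives have a fitted effect of over 55% in size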
Target sequence (P08659 whole entry, looked up): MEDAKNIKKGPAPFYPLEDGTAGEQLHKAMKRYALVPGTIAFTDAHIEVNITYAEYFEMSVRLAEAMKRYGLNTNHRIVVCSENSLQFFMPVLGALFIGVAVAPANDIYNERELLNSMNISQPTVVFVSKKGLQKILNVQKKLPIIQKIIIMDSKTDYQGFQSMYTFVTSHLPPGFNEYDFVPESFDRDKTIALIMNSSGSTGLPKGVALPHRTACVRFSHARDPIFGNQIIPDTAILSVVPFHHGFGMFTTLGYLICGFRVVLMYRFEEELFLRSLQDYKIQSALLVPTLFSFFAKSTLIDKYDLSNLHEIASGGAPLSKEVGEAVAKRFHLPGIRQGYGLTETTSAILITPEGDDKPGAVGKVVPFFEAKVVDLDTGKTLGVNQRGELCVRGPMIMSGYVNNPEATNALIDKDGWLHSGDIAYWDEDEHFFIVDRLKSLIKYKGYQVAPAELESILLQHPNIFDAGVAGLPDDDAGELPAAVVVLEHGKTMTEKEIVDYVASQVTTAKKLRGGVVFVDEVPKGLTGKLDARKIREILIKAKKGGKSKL
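Purified P. pyralis luciferase (10nM final) with 10uM D-luciferin and 10uM ATP (Km levels) in 50mM Tris acetate pH 7.5, 10mM Mg acetate, 0.01% Tween-20, 0.05% BSA; qHTS 6-point titration, ~60 µM downward; luminescence read.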
ELG1 genotoxic – induces genotoxicity in HEK293T cells with luciferase-tagged ELG1; Potency, µM (top dose mostly 46 µM), for inactives: top-dose activity change, positive = activation, actives largely listed as activators; AID 504466; HEK293T ELG1-luciferase reporter, luminescence, 16 h; 330,000 tested, 1.3% active; also: % of control where 0% means no effect; nearly all actives have a fitted effect of over 60% in size
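16 hr compound incubation (37 °C, 5% CO2) of HEK293T cells carrying luciferase-tagged ELG1; luciferase then measured by ONE-Glo luminescence after 30 min at RT.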
Rab9 promoter act – activates the Rab9 promoter; 320,000 tested, 2.8% active; Potency, µM (titrated, usually from 9.22 µM), for the others: at the highest dose activation, negative = inhibition, most hits filed as activators; Huh7 Rab9 promoter-luciferase reporter, luminescence, 24 h; also: % of control where 0% means no effect; nearly all actives have a fitted effect of over 60% in size
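Cells were plated at 1500 per well in reduced-serum medium with 10% FBS and left 2 h. Compound in DMSO was then added for 24 h at 37 °C. Reporter signal was read by luminescence after 10 min with luciferase detection reagent.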
SMN2 splice enh – increases expression of the SMN2 splice variant. HEK293 SMN2-luciferase splicing reporter, luminescence, 30-36 h. Potency, µM (doses to about 46.1 µM), for the others: at the top dose activity change, positive = activation, most hits filed as activators. 210,000 tested, 2.8% active. AID 1458; also: % of control where 0% means no effect; nearly all actives have a fitted effect of over 55% in size
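qHTS luciferase splicing reporter: luminescence rises when SMN2 exon 7 is included in transfected HEK293 cells. Compound exposure lasted 30-36 h at 37C, with 4.5 mM final sodium butyrate as control, followed by a ONE-Glo read.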
NPC1 prom act – activators of NPC1 promoter; Huh7 NPC1 promoter luciferase reporter, 24 h; Potency, µM (top dose mostly 9.22 µM), for the others: at the highest dose activation, actives largely listed as activators; 320,000 tested, 2.4% active; also: % of control where 0% means no effect; nearly all actives have a fitted effect of over 60% in size
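Cells: Huh7 expressing luciferase under the NPC1 promoter, 1500/well. Seeded 2 h, compound added, incubated 24 h at 37 °C. Luciferase reagent, 10 min ambient, then luminescence.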
p53 reactivation – mutant p53 re-activation in reporter cells | 320,000 tested, 0.063% active | Potency, µM (top dose mostly 92.2 µM), inactives show top-dose activity change, positive = activation, actives largely listed as activators | H1299 p53-A138V BP100-luciferase reporter, luminescence, 24 h | AID 504706; also: % of control where 0% means no effect; nearly all actives have a fitted effect of over 45% in size
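p53-null H1299 cells stably carrying temperature-sensitive p53-A138V and a BP100-luciferase reporter were pinned with compounds (4-point, 1:5 series) and held 24 hrs at 37 deg C. Luminescence was read 10 min after detection reagent.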
The depositor's hits bear a star; ? = inconclusive; . = no result given; [ ] = dose if it differs, or a comment. Calls follow the shape of the dose curve; as a rule, active = well fitted curve in the direction sought with a large enough effect; inconclusive = small, poorly fitted or top-dose-only effect, or another doubt; inactive = no such curve, though single readings can be large; an effect the other way counts as inactive or inconclusive. Potency is read from the fitted curve at half-maximal effect.

SMILES | FLuc modulator | ELG1 genotoxic | Rab9 promoter act | SMN2 splice enh | NPC1 prom act | p53 reactivation
COc1ccc(CCNC(=O)c2ccc3c(c2)OCCO3)cc1 | 9.5µM* | ? | 3.2µM* | ? | ? | -10%
COc1ccc(C(=S)NC2CCCCC2)cc1 | 12µM* | 10% | ? | . | 8% | ?
CC(C)C(=O)Nc1cccc(-c2cn3ccccc3n2)c1 | 11µM* | 8% | 17% | -5%[1.84 µM] | 12% | 22%
O=C1CN(C(=O)COC(=O)c2ccccc2Br)c2ccccc2N1 | 4% | -1% | 1% | . | 6% | -1%
Cc1cccc(OCC(=O)Nc2ccc3nc(SCc4ccccc4)sc3c2)c1 | 3% | . | . | . | . | .
O=C(c1ccc(F)cc1Cl)N(Cc1ccco1)C1CCS(=O)(=O)C1 (stereo not given) | . | 0% | 8% | . | 3% | -2%
CCOc1ccc(-c2ccc(SCC(=O)N3CCN(c4ccccc4)CC3)nn2)cc1 | ? | 1% | -2% | -16% | 3% | 7%
COCCN=C1OC(=O)N2C(=O)C3=C4C(C[C@H]5C(=O)N(c6ccccc6)C(=O)[C@H]5[C@H]4[C@@]12Cc1ccccc1)[C@H]1C(=O)N(c2ccccc2)C(=O)[C@H]1[C@H]3C (stereo not given in full) | . | . | . | -2% | . | .
O=C(Nc1ccc(Cl)cn1)c1cccnc1 | -11% | 6% | -1% | ? | -1% | 22%
CCCOC(=O)Nc1ccc(N2CCCCC2)cc1 | 3µM* | . | . | 14µM* | . | .
COc1ccccc1N1CCN(c2ccc3ccccc3n2)CC1 | 0.95µM* | ? | 0.32µM* | . | 0.32µM* | ?
Nc1ccccc1C#Cc1ccccc1 | 6.7µM* | ? | 26% | 32% | ? | 16%
CCOc1ccc(CCNC(=O)CN2C(=O)COc3ccc(S(=O)(=O)N(CC)CC)cc32)cc1 | -7% | . | . | -14% | . | .
Cc1ccc(/C=N/Nc2nc3ccccc3s2)o1 | 0.85µM* | 0.82µM* | ? | 2µM* | ? | ?
CCOC(=O)c1cnc(-c2ccccc2)nc1N1CCOCC1 | -2% | -10% | -6% | 2% | -4% | -3%
CCCSCCCNC(=O)c1ccc2c(c1)nc1n2CCCCC1 | 15µM* | . | . | . | . | .
CC1CCN(C(=O)CSc2nnc(-c3ccccc3)o2)CC1 | -13% | . | . | 7% | . | .
O=C(Nc1ccc2c(c1)OCO2)c1c(F)c(F)c(F)c(F)c1F | 1%[2.3 µM] | -5% | 15% | 31% | 1% | 14%
C[C@@H]1CC=C[C@H]2[C@H]1C(=O)N(Cc1ccccc1)[C@H]2c1ccc(-c2ccc(F)cc2)cc1F | 3% | -5% | -7% | . | -9% | 8%
Cc1ccc(Nc2nc(CSc3nnc(-c4cccnc4)n3-c3ccccc3C)cs2)cc1 | 11µM* | 1% | 2% | -44% | 3% | ?
Cc1cccc(NC(=O)CSc2nc3ccccc3o2)c1 | ? | 1.5µM* | 0.89µM* | ? | 1.4µM* | .
Nc1nc(Nc2ccccc2)nc2ccccc12 | 1.3µM* | ? | 0.63µM* | 14µM* | 0.56µM* | ?
C[C@H]1NC(=O)NC1=O | . | . | . | 6%[20.6 µM] | . | .
N#C/C(C(=O)Oc1ccccc1)=C1\C=CC=CN1 | 19µM* | ? | 2.8µM* | 25% | 3.5µM* | ?
O=C(/C=C/c1ccccc1Cl)OCC(=O)c1ccc[nH]1 | 9.5µM* | 6% | 2% | . | 11% | ?
SMILES | FLuc modulator | ELG1 genotoxic | Rab9 promoter act | SMN2 splice enh | NPC1 prom act | p53 reactivation
Cc1sc2nc3n(c(=O)c2c1C)Cc1ccccc1-3 | 3.8µM* | ? | ? | 14µM* | 26% | 17%
C[C@@H](C(=O)O)/C(=C/c1ccc2c(c1)OCO2)C(=O)O | . | . | . | -5%[9.22 µM] | . | .
Cc1cc(C)c2c(n1)nn1c(C)c(CCC(=O)NCc3ccccc3Cl)c(C)nc21 | -2% | . | . | 10% | . | .
O=C(O)c1ccc2nc(-c3cc4cc(F)ccc4oc3=O)[nH]c2c1 | 5.4µM* | . | . | . | . | .
CN1CCC(=NOc2ccc([N+](=O)[O-])cc2)CC1 | ? | ? | 1.6µM* | . | 1.8µM* | 4%
Cc1ccc(Nc2nc(N)nc(CSc3nc(C)cc(C)n3)n2)cc1 | -14% | . | . | -4% | . | .
COc1ccc(/C=C2\SC(=S)N(CCC(=O)N(CCO)c3ccccc3)C2=O)cc1OC | -4% | -3% | -7%[1.84 µM] | . | -6% | -1%
CCCCNC(=O)Cn1nc(N2CCN(c3ccccc3OC)CC2)ccc1=O | -4% | . | . | . | . | .
Cc1ccc(-c2nc(-c3ccncc3)no2)cc1Cl | 2.7µM* | ? | 3.2µM* | . | 2µM* | .
NS(=O)(=O)c1ccc2nc(NC(=O)c3ccc4c(c3)OCCO4)sc2c1 | -7% | 3% | 3% | . | -5% | 3%
Cc1ccc(S(=O)(=O)CC(=O)N2CCN(c3nc4c(F)cccc4s3)CC2)cc1 | -21% | . | . | . | . | .
Cc1ccc2c(c1)c(N=NC(N)=O)c(O)n2C | -3% | -1% | -5% | 3% | -1% | -4%
COc1cc(/C=C2/SC(=S)N(CCC(=O)Nc3ccc(C(=O)O)cc3)C2=O)cc(OC)c1OC | 0% | -4% | -2% | . | -2% | -1%
N#C/C(=C\c1ccc(OC(=O)c2cccs2)cc1)c1nc2ccccc2[nH]1 | ? | ? | 17% | 11µM* | 18% | -24%
CCC1=C2CC[C@H]3C(=O)NC(=O)[C@H]3[C@H]2[C@@]2(Cc3ccccc3)C(=NCc3ccccc3)OC(=O)N2C1=O | . | . | . | -15% | . | .
CCC1=NN(C(=O)c2ccc(Cl)cc2)C(O)(c2ccccc2)C1 (stereo not given) | -3% | -4% | 1% | . | -1% | -8%
O=C(Nc1ccc(-c2nc3ccccc3s2)c(OC(=O)c2ccccc2)c1)c1ccccc1 | ? | ? | 1.4µM* | 2.8µM* | 1.6µM* | ?
O=C(c1cccs1)c1cn(CCOc2ccccc2Cl)c2ccccc12 | -1% | . | . | -6% | . | .
C/C=C/c1ccc(OCCn2nnc3ccccc32)c(OC)c1 | 17µM* | ? | ? | . | 26% | 14%
Cc1ccc(-c2ccc(SCC(=O)NC3CCCC3)nn2)cc1 | ? | -2% | 11% | . | 13% | 11%
COC(=O)c1cc2oc3ccccc3c2n1CC(=O)Nc1cc(OC)cc(OC)c1 | -8% | . | . | 0% | . | .
COc1ccc(S(=O)(=O)N2CCOCC2)cc1NC(=O)COC(=O)CC1CC2CCC1C2 (stereo not given) | . | -1% | . | . | . | -10%
O=C(CN1C(=O)c2ccccc2S1(=O)=O)c1ccccc1 | 0.6µM* | 0% | ? | 1% | ? | -23%
O=C(Nc1ccccc1)c1ccc(-c2ccc([N+](=O)[O-])cc2)o1 | 13µM* | 14% | 22% | . | ? | 5%
O=C(Nc1nccs1)c1ccc(-c2ccc([N+](=O)[O-])cc2)o1 | 6µM* | ? | 1.4µM* | 13µM* | 1.8µM* | 13%
COc1ccc(C(=O)N2CCC3(CC2)CN(Cc2ccc(C#N)cc2)C3)cc1 | . | . | . | -21% | . | .
c1ccc2c(c1)-c1nc3ccccc3cc1[C@H]2N1CCOCC1 | . | . | . | -14%[9.22 µM] | . | .
